This is an account of results in PubChem BioAssay AID1259421 (Broad Institute, 2018).

“And” between values parts separate entries of the source, which are not always exact repeats. Equal values may be shown once. Among all 6,400 compounds or so, about 610 (9.5%) were called active. No stated cut-off is given here; in the data, active means activity change below about -70%; inconclusive means no clear call, values can overlap the other calls; inactive means above that. The sample as a whole holds a higher share of actives than the screen did. Some compounds were tested as several samples or in several runs, with calls that do not always agree. Where a SMILES comes first, the peptide text is derived from it.

This assay can be described thus: T. gondii ME49Luc in HeLa cells, luciferase assay, 72 h, no IFN-y (AID 1259421). The settings on record: stronger effect = lower value, concentration not given here.
As for `CC(=O)OCC(=O)[C@@]1(O)[C@H](C)CC2C3CCC4=CC(=O)C=C[C@]4(C)[C@@]3(F)[C@@H](O)C[C@@]21C` (some centres not stated), the activity change, negative = inhibition is -8.27% (inactive).

In the case of `O=C1NC(=O)/C(=C\c2ccc(-c3ccc(F)cc3)o2)S1`, the activity change, negative = inhibition is 32.3% (inactive). The same measure for `C[C@H](NC(=O)/C(C#N)=C/c1cccc(Br)n1)c1ccccc1`: -73.9% (active); for `FC(F)(F)c1ccc(/C=C/c2nc(COc3ccc(CCCCn4ccnn4)cc3)co2)cc1`: -18% (inactive); for `CN1[C@@H]2CC[C@@H]1CC(OC(c1ccccc1)c1ccccc1)C2` (some centres not stated): 11.3% (inactive).

For the compound `CC1(C)C2CC[C@]3(C)C(C(=O)C=C4[C@@H]5C[C@@](C)(C(=O)O)CC[C@]5(C)CC[C@]43C)[C@@]2(C)CC[C@@H]1OC(=O)CCC(=O)O` (some centres not stated), the activity change, negative = inhibition was 6.36% (inactive). On to `COc1c(N2CCNC(C)C2)c(F)cc2c(=O)c(C(=O)O)cn(C3CC3)c12` (configuration not stated), for which the activity change, negative = inhibition was 7.25% (inactive) and -78% (active). The same measure for `CC1=CC(=O)C2C(C)(C)CCC[C@]2(C)[C@@]1(O)CCc1ccoc1` (some centres not stated): 1.47% (inactive). For `Cc1cc(/C(=C\Nc2ccc(Cl)cc2)C(=O)Nc2ccc(Cl)cc2)on1`, the activity change, negative = inhibition was 18.7% (inactive).

Regarding `COc1cc2c(cc1OC)[C@@H]1C(=O)c3ccc4c(c3O[C@@H]1CO2)C=CC(C)(C)O4`, the activity change, negative = inhibition is -20.6% (inactive). The same measure for `COc1cccc(-c2cc(=O)c3cc(OC)ccc3o2)c1`: 316% (inactive).

Take `CCOc1ccc(Nc2nc(-c3c(C)nc4ccccn34)cs2)cc1`: the activity change, negative = inhibition was -74% (active).

For `O=C1C(=O)N(Cc2ccc(Cl)c(Cl)c2)c2ccccc21`, the activity change, negative = inhibition is 25.2% (inactive) and 12.2% (inactive). The same measure for `CNC(=O)c1cccc(NCC(=O)NCCc2ccc(OC)c(OC)c2)c1`: 16.5% (inactive); for `COc1cccc(-c2ccc([C@@H](Oc3cc(-c4ccc(C[C@H](N)C(=O)O)cc4)nc(N)n3)C(F)(F)F)cc2)c1`: 21.9% (inactive); for `N[C@@H](C(=O)O)C1=CCC=CC1`: -2.48% (inactive). As for `COCCCOc1ccnc(CS(=O)c2nc3ccccc3[nH]2)c1C` (configuration not stated), the activity change, negative = inhibition was 106% (inactive) and 41.3% (inactive).

As to `COc1cccc(C=NC=Nc2cccc(OC)c2)c1`, the activity change, negative = inhibition is 10.3% (inactive). Then `CCCCCCCCCCCCCC(=O)OC(C)C`, with 13.1% (inactive); and `C[C@]12CCC3c4ccc(OC(=O)c5ccccc5)cc4CCC3C1CCC2=O` (some centres not stated), with -55.9% (inactive); and `S=P(N1CC1)(N1CC1)N1CC1`, with 7.66% (inactive). Then `CC[C@H](CO)Nc1nc(NCc2ccc(-c3ccccn3)cc2)c2ncn(C(C)C)c2n1`, with -75.6% (active); and `O=C(NC1CCN(CCc2c[nH]c3ccccc23)CC1)c1ccccc1`, with 10.9% (inactive). On to `CC(C)N=C(N)/N=C(\N)Nc1ccc(Cl)cc1`, for which the activity change, negative = inhibition was 13.8% (inactive) and 11.1% (inactive). On to `NC(=O)Nc1sc(-c2ccc(F)cc2)cc1C(N)=O`, for which the activity change, negative = inhibition is 12.6% (inactive). Turning to `Cn1ccc2cc(NC(=O)Nc3cccnc3)ccc21`, the activity change, negative = inhibition is 22.9% (inactive) and -13.9% (inactive). Then `O=c1oc(-c2ccc(C(F)(F)F)cc2)nn1Cc1cc(Cl)ccc1O`, with 24.7% (inactive) and -12.8% (inactive); and `CCCc1c(OCC(O)COc2ccc3c(=O)cc(C(=O)O)oc3c2CCC)ccc(C(C)=O)c1O` (configuration not stated), with 10.3% (inactive) and -5.08% (inactive). Regarding `COCCCCC(=NOCCN)c1ccc(C(F)(F)F)cc1`, the activity change, negative = inhibition is 4.87% (inactive). For the compound `COc1ccc2cc1Oc1ccc(cc1)C[C@H]1c3cc(c(OC)cc3CCN1C)Oc1c(OC)c(OC)cc3c1[C@H](C2)N(C)CC3`, the activity change, negative = inhibition was -77.3% (active) and 18.9% (inactive). Then `N[C@@H](CSCCCO)C(=O)O`, with 9.56% (inactive) and 5.2% (inactive); and `CCCCC(C=O)NC(=O)C(CC(C)C)NC(=O)OCc1ccccc1` (configuration not stated), with 10.2% (inactive); and `Nc1nc(=S)c2[nH]cnc2[nH]1`, with -77.5% (active). Take `O=c1c(-c2ccc(O)cc2)coc2c([C@@H]3O[C@H](CO)[C@@H](O)[C@H](O)[C@H]3O)c(O)ccc12`: the activity change, negative = inhibition is -0.619% (inactive).

On to `O=C1Nc2cc(Cl)ccc2Oc2ccccc21`, for which the activity change, negative = inhibition was 13.7% (inactive). The same measure for `C=C1CC2C3C=C(C)C4=CC(=O)CC[C@]4(C)C3CC[C@]2(C)[C@@]1(OC(C)=O)C(C)=O` (some centres not stated): 10.5% (inactive) and -22.4% (inactive); for `COc1cc2c(c(OC)c1OC)-c1c(cc3c(c1OC)OCO3)C[C@H](C)[C@@H](C)C2`: 13.7% (inactive); for `c1cnc(SCc2cccnc2)nc1`: 15.1% (inactive). The same measure for `COc1ccc(CCN(C)CCCOc2ccc(S(=O)(=O)c3c(C(C)C)c4ccccc4n3C)cc2)cc1OC`: -76.5% (active); for `OC(c1ccccc1)C1CCN(CCc2ccccc2)CC1` (configuration not stated): 5.4% (inactive) and 0.692% (inactive). The same measure for `CCCCC/C=C\C/C=C\C/C=C\CCCCCCC(=O)O`: 4.57% (inactive). Take `C=C[C@@](C)(/C=C/c1ccc(O)cc1)CCC=C(C)C`: the activity change, negative = inhibition is 11.8% (inactive).

As to `C[C@H]1[C@H](C)CC[C@]2(C(=O)O)CC[C@]3(C)C(=CC[C@@H]4[C@@]5(C)CC[C@H](O)C(C)(C)[C@@H]5CC[C@]43C)[C@H]12`, the activity change, negative = inhibition was -76.6% (active). Then `C#C[C@]1(O)CCC2C3CCC4=CC(=O)CC[C@@H]4C3CC[C@@]21C` (some centres not stated), with -91% (active); and `CC(=O)OCC(=O)[C@@]12OC(C)(C)O[C@@H]1CC1C3C[C@H](F)C4=CC(=O)C=C[C@]4(C)[C@@]3(F)[C@@H](O)C[C@@]12C` (some centres not stated), with 8.91% (inactive) and 0.0222% (inactive). For the compound `N#CC(C#N)Cc1ccc(O)cc1`, the activity change, negative = inhibition is 0.596% (inactive). Then `CS(=O)(=O)c1ccc(-c2nc(-c3ccc(F)cc3)c(-c3ccncc3)[nH]2)cc1`, with -5.72% (inactive); and `C[C@H](N)C(=O)N[C@@H](CCC(N)=O)C(=O)O` (H-Ala-Gln-OH), with 3.92% (inactive); and `C=C(NC(=O)C(=C)NC(=O)c1csc(C2=N[C@H]3c4csc(n4)[C@H]4NC(=O)c5csc(n5)[C@H]([C@@](C)(O)[C@@H](C)O)NC(=O)[C@H]5CSC(=N5)/C(=C/C)NC(=O)[C@H]([C@@H](C)O)NC(=O)c5csc(n5)[C@]3(CC2)NC(=O)[C@H](C)NC(=O)C(=C)NC(=O)[C@H](C)NC(=O)[C@H](C(C)CC)N[C@@H]2C=Cc3c([C@H](C)O)cc(nc3[C@H]2O)C(=O)O[C@@H]4C)n1)C(N)=O` (some centres not stated), with -5.27% (inactive). Then `CC(C)CN(C[C@@H](O)[C@H](Cc1ccccc1)NC(=O)O[C@H]1CCOC1)S(=O)(=O)c1ccc(N)cc1`, with 0.811% (inactive); and `O=c1[nH]c(=O)n([C@H]2CC(O)[C@@H](CO)O2)cc1/C=C/Br` (some centres not stated), with 8.12% (inactive).

On to `CN[C@H](C(=O)N[C@H](C(=O)N(C)[C@H](/C=C(\C)C(=O)O)C(C)C)C(C)(C)C)C(C)(C)c1ccccc1`, for which the activity change, negative = inhibition was -73.6% (active). Take `Cc1c(N)cccc1Cn1ccc(OCCc2cccs2)cc1=O`: the activity change, negative = inhibition is 1.77% (inactive). The same measure for `COC[C@H](NC(=O)c1cnc(C)s1)C(=O)N[C@@H](COC)C(=O)N[C@@H](Cc1ccccc1)C(=O)C1(C)CO1` (some centres not stated): -88.8% (active); for `COc1ccc(-c2cc(=O)c3c(O)cc(O[C@@H]4O[C@@H](CO[C@@H]5O[C@H](C)[C@@H](O)[C@H](O)[C@H]5O)[C@H](O)[C@@H](O)[C@H]4O)cc3o2)cc1O`: 6.66% (inactive); for `Cc1noc(-c2ccc(-c3ccc(CC(=O)O)cc3)cc2)c1NC(=O)O[C@H](C)c1ccccc1`: 6.32% (inactive).

As for `CC1(C)CC[C@]2(C(=O)O)CC[C@]3(C)C(=CCC4[C@@]5(C)CC[C@H](O)[C@@](C)(CO)C5CC[C@]43C)C2C1` (some centres not stated), the activity change, negative = inhibition is 4.93% (inactive). The same measure for `C[C@]12C=CC(=O)C=C1CCC1C2[C@@H](O)C[C@@]2(C)C1CC[C@]2(O)C(=O)CO` (some centres not stated): 1.25% (inactive) and -8.87% (inactive); for `CCCCCCCCCCCCCCCC(=O)OC(C)C`: 3.86% (inactive). Then `NC(=O)CC[C@H](NC(=O)Cc1ccccc1)C(=O)O`, with 16.1% (inactive); and `Brc1cccc(Nc2ncnc3cc4nc[nH]c4cc23)c1`, with 3.71% (inactive); and `COC(=O)c1c(C)c2c(c(C)c1O)OC(=O)c1c(C)c(Cl)c(O)c(Cl)c1O2`, with -3.73% (inactive). For the compound `Cc1cc(-c2cc(OC(=O)c3ccccc3)ccc2Cl)cc2nnc(Nc3ccc(OCCN4CCCC4)cc3)nc12`, the activity change, negative = inhibition was 7.81% (inactive). For `Nc1nc(NCCNc2ncc(-n3ccnc3)c(-c3ccc(Cl)cc3Cl)n2)ccc1[N+](=O)[O-]`, the activity change, negative = inhibition was 38.7% (inactive). The same measure for `COc1ccc2nc([S@@](=O)Cc3ncc(C)c(OC)c3C)[nH]c2c1`: -6.99% (inactive) and 19.3% (inactive); for `C=C1/C(=C\C=C2/CCC[C@]3(C)[C@@H]([C@H](C)CCCC(C)(C)O)CC[C@@H]23)C[C@@H](O)C[C@@H]1O`: -69.8% (inactive) and 11.1% (inactive); for `CCC(=O)OCC(=O)[C@@]1(OC(=O)CC)[C@@H](C)CC2C3CCC4=CC(=O)C=C[C@]4(C)C3(F)[C@@H](O)C[C@@]21C` (some centres not stated): -0.442% (inactive).
